Laboratory results as given in PubChem BioAssay (EPA / NIEHS).
Calls of active or inactive are those of the source. Rule for the calls: active = hit-call score of the fitted dose curve at least 0.9, where 1 is the maximum; inactive = score below 0.9.

Tests used:
[1] = read-out: TIMP metallopeptidase inhibitor 2 (TIMP2), TIMP2 (gene 7077); test: BSK_KF3CT_TIMP2: BioMAP Diversity Plus: KF3CT Assay for TIMP metallopeptidase inhibitor 2 (TIMP2) Biomarker Activity (AID 2283071); details: primary human keratinocytes with fibroblasts; actives raise or lower the signal
How it was run: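 Keratinocyte–fibroblast co-culture, 24 h exposure; TIMP-2 ELISA, DMSO-normalised bidirectional fit. Parallel SRB (0.1%, TCA-fixed, 560 nm) total-protein staining gauges cytotoxicity.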

[2] = read-out: Transforming growth factor beta 1 (TGFb1), TGFB1 (gene 7040); test: BSK_KF3CT_TGFb1: BioMAP Diversity Plus: KF3CT Assay for Transforming growth factor beta 1 (TGFb1) Biomarker Activity (AID 2283072); details: primary human keratinocytes with fibroblasts; actives raise or lower the signal
How it was run: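 Signal changes in either direction, relative to DMSO, define activity here. TGF-b1 is read by ELISA from a human keratinocyte-fibroblast co-culture 24 h post-dose.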

[3] = read-out: Matrix Metallopeptidase 9 (MMP9), MMP9 (gene 4318); test: BSK_KF3CT_MMP9: BioMAP Diversity Plus: KF3CT Assay for Matrix Metallopeptidase 9 (MMP9) Biomarker Activity (AID 2283074); details: primary human keratinocytes with fibroblasts; actives raise or lower the signal;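 for AC50: MMP9 protein level quantified by ELISA in the co-culture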
How it was run: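 Keratinocyte plus foreskin fibroblast human primary skin co-culture was dosed with chemical and MMP-9 was quantified by ELISA 24 h later. Bidirectional curve fitting used DMSO as negative control and activity baseline.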

[4] = read-out: urokinase plasminogen activator (uPA), PLAU (gene 5328); test: BSK_KF3CT_uPA: BioMAP Diversity Plus: KF3CT Assay for urokinase plasminogen activator (uPA) Biomarker Activity (AID 2283075); details: primary human keratinocytes with fibroblasts; actives raise or lower the signal
How it was run: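 Human keratinocyte plus foreskin fibroblast primary co-culture exposed to chemical for 24 h. uPA levels were quantified by ELISA, and activity was fitted bidirectionally against a DMSO negative-control baseline.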

CD40, CD40 (gene 958) [5] = test: BSK_LPS_CD40: BioMAP Diversity Plus: LPS Assay for CD40 Biomarker Activity (AID 2283076); details: primary human HUVEC with PBMC; actives raise or lower the signal
How it was run: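 CD40 signal, measured by ELISA, is fitted in both directions relative to DMSO vehicle. The system is an LPS-driven human vascular primary co-culture of endothelial cells and PBMC, sampled 24 h after compound addition.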

[6] = read-out: E-selectin (Homo sapiens) (UniProt P16581); test: BSK_LPS_Eselectin: BioMAP Diversity Plus: LPS Assay for Eselectin Biomarker Activity (AID 2283077); details: primary human HUVEC with PBMC; actives raise or lower the signal
How it was run: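 Signal of E-selectin, detected by ELISA, served as the endpoint; cells were umbilical vein endothelium with PBMC, read 24 h after treatment. DMSO defined baseline, and both increases and decreases were fitted.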

[7] = read-out: Interleukin-8 (IL8), CXCL8 (gene 3576); test: BSK_LPS_IL8: BioMAP Diversity Plus: LPS Assay for Interleukin-8 (IL8) Biomarker Activity (AID 2283078); details: primary human HUVEC with PBMC; actives raise or lower the signal
How it was run: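 Endothelial cells and PBMC from human donors are co-cultured, treated with chemicals and LPS, then assayed for IL-8 by ELISA after 24 h. Parallel SRB staining (0.1% SRB after 10% TCA fixation, 560 nm) flags cytotoxicity.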

[8] = BSK_LPS_SRB: Viability Assessment in the BioMAP Diversity Plus: LPS Assay (AID 2283079); details: primary human HUVEC with PBMC;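 note: total protein by sulforhodamine B absorbance as a cytotoxicity measure; measured one day after compound addition; fitted in both directions against DMSO so loss or gain of signal counts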
How it was run: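 Overt cytotoxicity was gauged by sulforhodamine B total-protein staining in a primary human vascular endothelial and mononuclear cell co-culture 24 h post-dosing. Activity was fitted in both directions relative to DMSO.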

[9] = read-out: Interleukin-1 alpha (IL1a), IL1A (gene 3552); test: BSK_LPS_IL1a: BioMAP Diversity Plus: LPS Assay for Interleukin-1 alpha (IL1a) Biomarker Activity (AID 2283080); details: primary human HUVEC with PBMC; actives raise or lower the signal
How it was run: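 Measured: IL-1 alpha via ELISA at 24 h in LPS-activated human umbilical vein endothelium–PBMC co-culture. Baseline: DMSO, bidirectional fitting.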

[10] = read-out: Monocyte Chemoattractant Protein-1 (MCP1), CCL2 (gene 6347); test: BSK_LPS_MCP1: BioMAP Diversity Plus: LPS Assay for Monocyte Chemoattractant Protein-1 (MCP1) Biomarker Activity (AID 2283081); details: primary human HUVEC with PBMC; actives raise or lower the signal;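 for AC50: secreted MCP-1 protein quantified by ELISA in culture supernatant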
How it was run: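 LPS-stimulated HUVEC/PBMC co-culture; chemical, 24 h; MCP-1 by ELISA; bidirectional fit vs DMSO; cytotoxicity via SRB (0.1% stain, 10% TCA fix, 560 nm) in parallel wells.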

[11] = BSK_LPS_PGE2: BioMAP Diversity Plus: LPS Assay for Prostaglandin E2 (PGE2) Biomarker Activity (AID 2283082); details: primary human HUVEC with PBMC; actives raise or lower the signal;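 for AC50: secreted prostaglandin E2 measured by ELISA in LPS-stimulated co-culture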
How it was run: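 Endpoint derived from bidirectional curve fitting versus DMSO of ELISA-measured PGE2 in LPS-stimulated human primary vascular co-culture (HUVEC with PBMC) harvested at 24 h.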

[12] = read-out: Macrophage colony-stimulating factor (MCSF), CSF1 (gene 1435); test: BSK_LPS_MCSF: BioMAP Diversity Plus: LPS Assay for Macrophage colony-stimulating factor (MCSF) Biomarker Activity (AID 2283083); details: primary human HUVEC with PBMC; actives raise or lower the signal
How it was run: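 Compound is added to a human vascular primary co-culture of umbilical vein endothelium and blood mononuclear cells. After 24 h, M-CSF is quantified by ELISA. Signal changes are fitted in both directions against DMSO.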

[13] = read-out: Tissue Factor, F3 (gene 2152); test: BSK_LPS_TissueFactor: BioMAP Diversity Plus: LPS Assay for Tissue Factor Biomarker Activity (AID 2283084); details: primary human HUVEC with PBMC; actives raise or lower the signal
How it was run: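 In this co-culture system of umbilical vein endothelium with PBMC, stimulated with LPS, cell-surface CD142 is detected by ELISA at 24 h. Endpoint values derive from bidirectional fitting, DMSO serving as baseline.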

[14] = read-out: Tumor necrosis factor (Homo sapiens) (UniProt P01375); test: BSK_LPS_TNFa: BioMAP Diversity Plus: LPS Assay for Tumour Necrosis Factor alpha (TNFa) Biomarker Activity (AID 2283085); details: primary human HUVEC with PBMC; actives raise or lower the signal;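 for AC50: TNFa protein level quantified by ELISA in the co-culture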
How it was run: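 Primary human vascular co-culture of HUVEC and PBMC; TNFa ELISA 24 h after treatment, analysed as increase or decrease relative to DMSO control.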

[15] = read-out: Vascular cell adhesion molecule 1 (VCAM1), VCAM1 (gene 7412); test: BSK_LPS_VCAM1: BioMAP Diversity Plus: LPS Assay for Vascular cell adhesion molecule 1 (VCAM1) Biomarker Activity (AID 2283086); details: primary human HUVEC with PBMC; actives raise or lower the signal
How it was run: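 Primary human vascular co-culture (umbilical vein endothelium plus PBMC) stimulated with LPS received chemical; 24 h later VCAM-1 was read by ELISA. Overt cytotoxicity was assessed by sulforhodamine B staining of parallel cultures at the same time point.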

CD38, CD38 (gene 952) = test: BSK_SAg_CD38: BioMAP Diversity Plus: SAg Assay for CD38 Biomarker Activity (AID 2283087); details: primary human HUVEC with PBMC; actives raise or lower the signal
How it was run: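 Fluorescence ELISA of cell-surface CD38 served as the read-out, with either increase or decrease fitted against DMSO controls. Cells were a human umbilical vein endothelium plus PBMC co-culture under SEB/TSST-1 stimulation, measured 24 h after dosing.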

CD40, CD40 (gene 958) [16] = test: BSK_SAg_CD40: BioMAP Diversity Plus: SAg Assay for CD40 Biomarker Activity (AID 2283088); details: primary human HUVEC with PBMC; actives raise or lower the signal
How it was run: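 Fluorescence ELISA read-out of CD40 from umbilical vein endothelium plus peripheral blood mononuclear cells, sampled 24 h after dosing. Values come from bidirectional curve fitting with DMSO as baseline.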

CD69, CD69 (gene 969) = test: BSK_SAg_CD69: BioMAP Diversity Plus: SAg Assay for CD69 Biomarker Activity (AID 2283089); details: primary human HUVEC with PBMC; actives raise or lower the signal;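 for AC50: cell surface CD69 protein quantified by ELISA with fluorescence detection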
How it was run: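 Primary human vascular co-culture (umbilical vein endothelium with peripheral blood mononuclear cells) exposed to test chemical for 24 h. CD69 levels quantified by fluorescence ELISA; DMSO served as negative control for bidirectional fitting.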

[17] = read-out: C-C motif chemokine 2 (Homo sapiens) (UniProt P13500); test: BSK_KF3CT_MCP1: BioMAP Diversity Plus: KF3CT Assay for Monocyte Chemoattractant Protein 1 (MCP1/CCL2) Biomarker Activity (AID 2283073); details: primary human keratinocytes with fibroblasts; actives raise or lower the signal
How it was run: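 Keratinocytes and foreskin fibroblasts were co-cultured, dosed with chemical, and sampled 24 h later. MCP-1 was quantified by ELISA, and the endpoint was analyzed with bidirectional fitting using DMSO as negative control.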

Measured: AC50

Chain of Tumor necrosis factor (Homo sapiens) (P01375 whole entry, looked up): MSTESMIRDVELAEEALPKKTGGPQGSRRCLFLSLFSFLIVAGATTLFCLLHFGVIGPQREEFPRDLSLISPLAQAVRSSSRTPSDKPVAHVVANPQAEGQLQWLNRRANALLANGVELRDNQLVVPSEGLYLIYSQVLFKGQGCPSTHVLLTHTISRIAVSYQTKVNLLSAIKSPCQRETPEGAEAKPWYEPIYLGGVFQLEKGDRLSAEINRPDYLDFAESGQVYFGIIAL
Chain of E-selectin (Homo sapiens) (P16581 whole entry, looked up): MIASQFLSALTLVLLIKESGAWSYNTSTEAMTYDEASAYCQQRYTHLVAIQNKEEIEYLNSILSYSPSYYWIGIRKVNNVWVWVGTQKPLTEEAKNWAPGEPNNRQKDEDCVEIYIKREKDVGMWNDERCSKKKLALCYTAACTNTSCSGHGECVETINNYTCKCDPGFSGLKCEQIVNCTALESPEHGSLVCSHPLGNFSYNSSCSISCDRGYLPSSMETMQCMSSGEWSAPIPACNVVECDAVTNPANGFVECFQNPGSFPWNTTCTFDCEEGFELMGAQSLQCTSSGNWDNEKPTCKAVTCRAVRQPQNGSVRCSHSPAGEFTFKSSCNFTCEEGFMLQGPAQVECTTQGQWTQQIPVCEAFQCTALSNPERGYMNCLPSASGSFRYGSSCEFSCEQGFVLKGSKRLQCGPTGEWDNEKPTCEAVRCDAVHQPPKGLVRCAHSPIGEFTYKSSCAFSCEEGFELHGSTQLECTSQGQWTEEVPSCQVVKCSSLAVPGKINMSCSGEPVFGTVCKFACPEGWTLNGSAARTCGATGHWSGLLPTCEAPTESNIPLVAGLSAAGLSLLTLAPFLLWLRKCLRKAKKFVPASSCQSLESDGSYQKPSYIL

O=S(=O)(O)C(F)(F)C(F)(F)C(F)(F)C(F)(F)F
not listed: [17]
inactive: all other assays above

C=CC(=O)NCNC(=O)C=C
not listed: [4] | CD40, CD40 (gene 958) [5]
inactive: all other assays above

ClC(Cl)=C(c1ccc(Cl)cc1)c1ccc(Cl)cc1
active: [1] 27 µM | [2] 32.6 µM | [3] 20 µM | CD40, CD40 (gene 958) [5] 29.8 µM | [6] 30.6 µM | [9] 26.6 µM | [10] 35.4 µM | [11] 8.02 µM | [13] 32.3 µM | [14] 31.8 µM | [15] 30.4 µM | CD38, CD38 (gene 952) 33.3 µM | CD40, CD40 (gene 958) [16] 32.5 µM | CD69, CD69 (gene 969) 30.6 µM

CN(C)CCO
not listed: [4]
inactive: all other assays above

Cc1cc(O)ccc1Cl
not listed: [4] | CD40, CD40 (gene 958) [5] | [17]
inactive: all other assays above

CC(C)C(=O)OCC(C)(C)C(OC(=O)C(C)C)C(C)C (configuration not stated)
not listed: [4] | CD40, CD40 (gene 958) [5] | [7] | [17]
inactive: all other assays above

CCCCCCCCOC(=O)c1ccccc1C(=O)OCCCCCCCC
active: [15] 7.64 µM | CD38, CD38 (gene 952) 11.2 µM
not listed: [4] | CD40, CD40 (gene 958) [5] | [7] | [17]
inactive: all other assays above

O=NN(c1ccccc1)c1ccccc1
active: [11] 2.14 µM | [14] 3.97 µM
not listed: [4] | CD40, CD40 (gene 958) [5] | [17]
inactive: all other assays above

Oc1ccc(Cl)cc1Cl
not listed: [4] | CD40, CD40 (gene 958) [5] | [7]
inactive: all other assays above

Sc1ccccc1
not listed: CD40, CD40 (gene 958) [5] | [7]
inactive: all other assays above
